In the library only some 3.2% were active in any assay of this set; here they are far more common.
GBA activity = modulators of human glucocerebrosidase; purified enzyme, resorufin glucoside fluorescence (screen aimed at inhibitors), 20 min; Potency, µM; hit rate 1.1% among 48,000; AID 360; in the data active = potency below about 15 µM; inconclusive = mostly about 16 µM to 33 µM;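 note: the screen sought inhibitors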
Target sequence (P04062 whole entry, looked up): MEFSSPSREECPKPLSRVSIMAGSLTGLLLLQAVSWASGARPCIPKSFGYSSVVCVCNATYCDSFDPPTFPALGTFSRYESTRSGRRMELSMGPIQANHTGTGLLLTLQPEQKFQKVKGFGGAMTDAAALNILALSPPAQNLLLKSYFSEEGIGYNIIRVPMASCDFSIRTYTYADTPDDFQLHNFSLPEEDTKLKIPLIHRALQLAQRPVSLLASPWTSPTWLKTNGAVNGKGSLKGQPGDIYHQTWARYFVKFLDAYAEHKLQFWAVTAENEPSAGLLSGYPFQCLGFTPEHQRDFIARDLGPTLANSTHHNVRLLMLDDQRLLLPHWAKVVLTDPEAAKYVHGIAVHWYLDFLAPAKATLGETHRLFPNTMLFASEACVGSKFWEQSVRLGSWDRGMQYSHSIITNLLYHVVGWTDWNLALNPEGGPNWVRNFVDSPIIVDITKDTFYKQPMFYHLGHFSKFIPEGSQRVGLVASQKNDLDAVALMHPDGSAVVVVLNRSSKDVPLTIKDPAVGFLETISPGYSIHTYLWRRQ
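Wild-type enzyme at 0.2 nM final in 50mM citric acid/KH2PO4, 10mM sodium taurocholate, 0.01% tween-20, pH 5.9, with resorufin beta-D-glucopyranoside at 30 uM final. Compounds titrated, 20 min at RT, red fluorescence read; AC50 from titration.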
Luciferase inh = blocks Photinus pyralis firefly luciferase activity; P08659; purified firefly luciferase, luminescence, 8 min; hit rate 2.2% among 72,000; Potency, µM (doses to about 57.1 µM), without a hit: top-dose activity change, negative = inhibition, usual class: inhibitors; active = well fitted inhibition curve with a large enough effect; inconclusive = small, poorly fitted or top-dose-only effect; note: % is set by controls: 0 for no effect and ±100 for the full control effect; nearly all actives have a fitted effect of over 40% in size
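Compounds were tested as concentration series (qHTS) against purified P. pyralis luciferase with luciferin and 10 uM ATP in 50 mM imidazole pH 7.2, 50 mM KCl, 7 mM MgCl2, 0.01% Tween 20, 0.05% BSA. Luminescence was read after 8 min at ambient temperature.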
PK Bst = modulators of Bacillus stearothermophilus pyruvate kinase. purified pyruvate kinase, luminescence ATP production; ribose 5-phosphate activator present at AC10. Potency, µM. hit rate 1.2% among 51,000; in the data active = potency below about 11 µM; inconclusive = mostly about 12 µM to 25 µM;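 the screen sought inhibitors and activators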;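 note: scaled between full activation by ribose 5 phosphate and full inhibition by luteolin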
An asterisk follows results filed as active; i = inactive; ? = inconclusive; . = not tested or not shown; [ ] = another dose, or the depositor's remark. Potency is the fitted concentration of half-maximal effect.

SMILES | GBA activity | Luciferase inh | PK Bst
c1ccc(-c2ccc(OCCOCCn3cncn3)cc2)cc1 | >76.9 | 12.6µM* | .
CC1(Cc2cn(CCC#N)c3ccccc23)OCCO1 | 14.4* | 3.2% | >57
O=C(O)C/C(=C\c1ccco1)C(=O)O | . | 2.0%[11.4 µM] | .
Cc1nn2c(-c3ccc(Cl)cc3)nnc2s1 | . | -2.2%[25.5 µM] | ?
Cc1nc(Nc2nc(-c3ccccc3)cc(=O)[nH]2)nc2ccccc12 | . | 10µM* | 5.14*
Cc1ccc2c(c1)-c1cc(C)nn1C(c1sccc1C)N2 (stereo not given) | . | ? | 10.6*
Clc1ccc(-n2ncc3c(NCc4ccccn4)ncnc32)cc1 | . | -3.8%[25.5 µM] | ?
CC(C)C(=O)Nc1ccc2c(c1)nc1n2CCSC1 | . | -7.1% | >57
Oc1oc(-c2ccco2)nc1C=Nc1cccc(Cl)c1 | . | -6.4%[25.5 µM] | i
COCCn1c(=O)c(-c2cc(F)cc(F)c2)nc2cnc(N(C)C)nc21 | . | -0.5%[11.4 µM] | .
Brc1ccccc1-c1nc(-c2ccccc2)no1 | . | 3.16µM* | .
O=C(Nc1ccccc1)N1CCCC2(CCN(C(=O)c3ccco3)CC2)C1 | . | 1.4%[11.4 µM] | .
COC(=O)c1ccc(CSc2nc3c(cnn3-c3ccc(C)c(C)c3)c(=O)[nH]2)o1 | 13.9* | 0.7% | >57
COc1ccc(-c2nc(C#N)c(N3CCOCC3)o2)cc1OC | >76.9 | -1.1% | .
Cc1nc(N)sc1-c1csc(Nc2ccc(Cl)cn2)n1 | ? | -2.8% | i
CCc1nn2cc(-c3ccccc3)nc2s1 | >76.9 | 1.58µM* | 2.39*
CC(C)Nc1oc(-c2cccc3ccccc23)nc1C#N | >76.9 | 20µM* | >57
CCOC(=O)CCc1c(C)nc(SCCN2CCCC2)c(C#N)c1C | . | -0.7% | >57
NC(=O)c1ccccc1-c1nc(-c2ccccc2)no1 | >76.9 | -27.3% | .
CN(C)S(=O)(=O)N1CCN(S(=O)(=O)c2ccc(F)cc2)CC1 | >76.9 | -0.5% | >57
O=C(NCC12CC3CC(CC(C3)C1)C2)c1nn2c(c1Cl)NC(c1ccco1)CC2C(F)(F)F (stereo not given) | 14.2* | 0.6% | >57
COCC(=O)N1CCC2(CCCN(Cc3ccc(C#N)cc3)C2)CC1 | . | -0.8%[11.4 µM] | .
O=C(CCSCc1ccccc1F)N1CCN(c2ccccn2)CC1 | . | -1.7% | >57
COc1ccccc1CN1CCC2(CC1)CCN(C(=O)c1ccco1)CC2 | . | 0.3%[11.4 µM] | .
O=C(Nc1ccncc1)c1cccc(F)c1 | . | 0.6% | .
SMILES | GBA activity | Luciferase inh | PK Bst
COc1ccc(-c2nc3cnc(OC)nc3n(CCC#N)c2=O)cc1 | . | -4.5%[11.4 µM] | .
O=C(O)[C@H]1[C@H](C(=O)O)[C@H](C(=O)O)C[C@@H]1C(=O)O | . | 1.5%[11.4 µM] | .
O[C@@H](c1cc([C@@]23C[C@H]4CC[C@@H]2C[C@H](C4)C3)nc2c(Cl)cc(Cl)cc12)[C@@H]1CCCCN1 | . | 4.2%[11.4 µM] | .
CCN(CC)C(=O)Oc1ccc2c(=O)c(-c3ccc(OC)cc3)coc2c1 | >76.9 | -28.9% | >57
COc1cccc(C(=O)/C=C/Nc2cc(C)ccc2O)c1 | >76.9 | 7.94µM* | 5.62*
CN=Cc1sc2ccccc2c1O | >76.9 | -16.6% | .
CCOc1ccc(Nc2nc(NCCN3CCOCC3)nc(OC)n2)cc1 | ? | -2.8% | 6.31*
Cc1cccc(CNc2ncnc3ccc(-c4ccccc4C#N)cc23)c1 | . | 1.4%[2.29 µM] | .
O=C(Nc1cccc2ncccc12)c1cc2ccccc2o1 | >76.9 | -14.9% | >57
Cc1noc(C)c1-c1ccc2ncnc(NCc3cccs3)c2c1 | . | -0.7%[2.29 µM] | .
COc1ccc(-n2c(=O)c(C)nc3cnc(Oc4ccccc4)nc32)cc1 | . | 0.6%[11.4 µM] | .
c1ccc(COc2ccc(OCCCn3cncn3)cc2)cc1 | >76.9 | 20µM* | .
C[N+]1(C)CCc2cc(O)c(O)cc2[C@H]1Cc1ccc(O)c(O)c1 | . | -4.4%[11.4 µM] | .
CCCc1cc(C(N)=O)c(NC(=O)c2cc(C)on2)s1 | >76.9 | -1.3% | >57
O=S(=O)(Nc1ccc2c(c1)OCO2)c1cccs1 | . | -1.6% | >57
CCn1c(=N)n(CC(=O)c2ccco2)c2ccccc21 | 13.4* | -1.2% | .
N#CCCn1c(=O)c(-c2ccc(Cl)cc2)nc2cnc(Oc3cccc(Cl)c3)nc21 | . | 1.1%[11.4 µM] | .
N#Cc1cccc(-c2cc(-n3ccnc3)ncn2)c1 | . | 2.1%[2.29 µM] | .
Cc1cccc(-n2ncc3c(N4CCCC4)ncnc32)c1 | >76.9 | 1.58µM* | 5.37*
COCCn1c(C)cc(C(=O)CSc2nnc(C)s2)c1C | >76.9 | 10µM* | ?
COc1cccc(Nc2ncc3nc(-c4ccccc4)c(=O)n(C[C@H]4CCCO4)c3n2)c1 | . | -2.0%[11.4 µM] | .
Cc1ccc(-c2nn(CC(=O)NCCN3CCOCC3)c(=O)c3ccccc23)cc1 | i | 1.4% | >57
Cn1c(NCc2ccco2)nc2c1c(=O)n(Cc1ccc(Cl)c(Cl)c1)c(=O)n2C | . | 1.6%[25.5 µM] | 1.87*
O=C1[C@@H]2[C@H]3[C@H](O)[C@H](O)C/C(=N/OC[C@@H](O)COCc4ccco4)[C@@H]3CC[C@H]2C(=O)N1c1ccc(F)cc1F | . | -4.7%[11.4 µM] | .
Cc1cc(-c2nnco2)c(C)n1-c1ccccc1 | >76.9 | 12.6µM* | .
SMILES | GBA activity | Luciferase inh | PK Bst
Cc1ccc(Nc2nc(N)nc(CN3CCN(C)CC3)n2)cc1 | >76.9 | 1.7% | >57
CCCN=Cc1sc2ccc(OCC)cc2c1O | . | 15.8µM* | .
COc1cccc([C@@H]2Oc3ccc(OC)cc3/C(=N/O[C@@H](C)CN3CCCCc4nc(C)c(C)cc43)[C@@H]2O)c1 | . | 0.9%[11.4 µM] | .
Cc1ccc(O)c(-c2cc3ccccc3[nH]2)c1 | . | -26.2% | .
N#CCCn1cc(C(CC(=O)c2ccccc2)C(=O)O)c2ccccc21 (stereo not given) | >76.9 | -0.3% | >57
COc1ccc(NC(=O)N2CC[C@@]3(CCCNC3)C2)cc1 | . | -1.3%[11.4 µM] | .
Cc1ccc2[nH]c(=O)c(C(c3nnnn3C3CCCC3)N(Cc3cccnc3)Cc3ccco3)cc2c1 (stereo not given) | . | 0.3% | >57
Cc1cc(N2CCOCC2)nc2ccc(NC(=O)CCC(=O)N3CCCC(C)C3)cc12 (stereo not given) | 1.18* | 25.1µM* | .
CC1=C(C(=O)Nc2ccccc2)C(c2ccco2)C(C#N)=C(SCc2ccccc2)N1 (stereo not given) | . | -1.0% | .
COc1ccc2[nH]cc(CCNc3ccnc(-c4c(C)noc4C)n3)c2c1 | . | -1.1%[2.29 µM] | .
CS(=O)(=O)Nc1ccc([N+](=O)[O-])cc1OC1CCCCC1 | . | -1.5% | .
COc1ccc(S(=O)(=O)N(CCCN2CCOCC2)Cc2ccc(OC)c(OC)c2)cc1 | ? | 0.0% | >57
N#Cc1c(-c2ccco2)cc(-c2ccc(F)cc2)nc1N | >76.9 | 0.7% | 4.68*
c1coc(-c2nnc(-c3ccc4c(c3)OCO4)o2)c1 | . | 10µM* | .
Cc1cc(N2CCN(C)CC2)nc2ccc(NC(=O)CCC(=O)NCc3ccco3)cc12 | i | -15.4% | >57
Cc1cc2nc3c(c(=O)n2[nH]1)CCCC3 | . | 2.3% | .
N#CCCn1c(=O)c(-c2cccs2)nc2cnc(N3CCNCC3)nc21 | . | 0.7%[11.4 µM] | .
COc1cccc(C(=O)Nc2ccc(N(C)C)cc2)c1OC | >76.9 | 15.8µM* | i
CCOc1ccc2nc(N3CCOCC3)nc(C)c2c1 | . | 15.8µM* | i

Screening results from PubChem BioAssay.
